# Screen size: about 69,000 compounds; about 1,000 (1.4%) showed an effect of 50% or more. Shown is part of a subset that was picked to be rich in strong results.
# System: Leishmania donovani
# Experiment: Leishmania intramacrophage assay
# Type: functional, organism-based
# Set-up: scale not given: in the data most compounds retested in dose-response had high values
compound,measurement,setting,value
Cc1noc(CN(Cc2cccc(C#N)c2)Cc2ccco2)n1,Percent Effect,"30.3 µM, […]",-9.737%
O=C(c1cnccn1)N1CCN2C[C@H](OCC3CC3)C[C@H]2C1,Percent Effect,"30.3 µM, […]",-6.525%
Cc1cc(Cc2ccccc2F)cc(C2CCCNC2)n1 (configuration not stated),Percent Effect,"30.3 µM, […]",9.469%
Cc1cc(Cc2ccccc2C)cc(C2CCCNC2)n1 (configuration not stated),Percent Effect,"30.3 µM, […]",39.73%
Cc1cc(Cc2ccccc2)cc(C2CCCNC2)n1 (configuration not stated),Percent Effect,"30.3 µM, […]",19.14%
Cc1cccc(Cc2cc(C)nc(C3CCCNC3)c2)c1 (configuration not stated),Percent Effect,"30.3 µM, […]",59.44%
Cc1cc(Cc2ccc(F)cc2)cc(C2CCCNC2)n1 (configuration not stated),Percent Effect,"30.3 µM, […]",22.51%
Cc1cc(Cc2cccc(C(F)(F)F)c2)cc(C2CCCNC2)n1 (configuration not stated),Percent Effect,"30.3 µM, […]",91.42%
CC(O)CCN(C)C(=O)Nc1ccc(Br)cc1 (configuration not stated),Percent Effect,"30.3 µM, […]",-0.06572%
Cc1ccc(CNC(=O)CN2CCCC(Cn3cncn3)C2)cc1 (configuration not stated),Percent Effect,30 µM,15.14%
Nc1nc(N2CCCCCC2)ncc1C(=O)NCc1ccc(F)c(Cl)c1,Percent Effect,"30.3 µM, […]",1.039%
CC(CO)CSc1ncnc2[nH]ncc12 (configuration not stated),Percent Effect,"30.3 µM, […]",-17.01%
O=C(O)C(F)(F)F.O=C(O)C(F)(F)F.O=C1COC2(CCN(Cc3cccnc3)CC2)CN1,Percent Effect,"30.3 µM, […]",22.41%
CC(C)Nc1nc2c(c(NC3CC3)n1)CCN(C(=O)C1CCOC1)CC2 (configuration not stated),Percent Effect,"30.3 µM, […]",26.08%
CC(C)Nc1nc2c(c(NC3CC3)n1)CCN(C1CCOCC1)CC2,Percent Effect,"30.3 µM, […]",70.3%
Cc1nc2c(c(NC(C)C)n1)CCN(C1CCOCC1)CC2.O=C(O)C(F)(F)F,Percent Effect,"30.3 µM, […]",14.91%
CC(C)N(CCO)C(=O)C1CCC(=O)N(CCc2cccc(F)c2)C1 (configuration not stated),Percent Effect,"30.3 µM, […]",21.22%
OCC1(Cc2ccc(Cl)cc2)CCN(Cc2cccnc2)CC1,Percent Effect,"30.3 µM, […]",13.26%
Cc1n[nH]c(C)c1NC(=O)Nc1cccnc1N1CCCC1,Percent Effect,"30.3 µM, […]",-22.16%
CSc1ccc2cc(CN(C)CCO)c(=O)[nH]c2c1,Percent Effect,"30.3 µM, […]",10.15%
COCc1cn(C2CCN(CCC(C)c3ccccc3)CC2)nn1 (configuration not stated),Percent Effect,"30.3 µM, […]",15.55%
CC(CCN1CCC(n2cc(CCO)nn2)CC1)c1ccccc1 (configuration not stated),Percent Effect,"30.3 µM, […]",17.91%
CNCc1cn(C2CCN(CCC(C)c3ccccc3)CC2)nn1 (configuration not stated),Percent Effect,"30.3 µM, […]",69.72%
Cc1noc(C)c1CCCNC(=O)C1CCCN(C(=O)C2CC2)C1 (configuration not stated),Percent Effect,"30.3 µM, […]",17.01%
CCSc1cc(C(=O)NCc2ccc(C(=O)NC)cc2)ccn1,Percent Effect,"30.3 µM, […]",-0.2287%
CCSc1cc(C(=O)NCCNC(=O)Cc2ccccc2)ccn1,Percent Effect,"30.3 µM, […]",42.53%
CCSc1cc(C(=O)NCc2ccccc2O)ccn1,Percent Effect,"30 µM, 30.03 µM",52.62%
CNc1nc(N2C[C@H](NC(=O)CCOC)[C@@H](C3CC3)C2)nc2c1CCC2,Percent Effect,"30.3 µM, […]",20.37%
COCCC(=O)N[C@H]1CN(c2nc(C)c3c(n2)CCCC3)C[C@@H]1C1CC1,Percent Effect,"30.3 µM, […]",-3.355%
CNCC(=O)N[C@H]1CN(c2nc(C)c3c(n2)CCCC3)C[C@@H]1C1CC1,Percent Effect,"30.3 µM, […]",61.72%
Cc1ccc(CN(C)C(=O)c2cnsn2)cc1,Percent Effect,"30.3 µM, […]",19.42%
CCn1nc(CC(C)C)cc1C(=O)N1CC(c2ccncc2)C1,Percent Effect,"30.3 µM, […]",24.78%
CCC(C(=O)NCCc1nc(C)cc(C(F)(F)F)n1)n1cccn1 (configuration not stated),Percent Effect,"30.3 µM, […]",69.8%
CCOCC(=O)NCCc1nc(C)cc(C(F)(F)F)n1,Percent Effect,"30.3 µM, […]",-29.08%
CCC(C(=O)NCc1nc(C)cc(C(F)(F)F)n1)n1cccn1 (configuration not stated),Percent Effect,"30.3 µM, […]",13.87%
O=C(CC1NC(N2CCc3ccccc3C2)=NC1=O)Nc1ccccc1 (configuration not stated),Percent Effect,"30.3 µM, […]",4.892%
COCCC(=O)N1CCN(CC(C)C)c2nc(C)ccc2C1.O=C(O)C(F)(F)F,Percent Effect,"30.3 µM, […]",8.451%
CC1(NC(=O)Cc2cccs2)CCS(=O)(=O)C1 (configuration not stated),Percent Effect,"30.3 µM, […]",19.51%
CCn1nc2ccc(S(=O)(=O)N3CCSCC3)cn2c1=O,Percent Effect,"30.3 µM, […]",8.958%
CC(C)Cn1nc2ccc(S(=O)(=O)N3CCC(C)CC3)cn2c1=O,Percent Effect,"30.3 µM, […]",58.76%
CC(C)CCn1nc2ccc(S(=O)(=O)N3CCOCC3)cn2c1=O,Percent Effect,"30.3 µM, […]",-38.47%
CCN(C)S(=O)(=O)N(Cc1cscn1)c1ccccc1,Percent Effect,"30.3 µM, […]",-18.14%
Cc1nc(C2CCCN2CCCS(N)(=O)=O)no1 (configuration not stated),Percent Effect,30 µM,6.42%
Cc1ccc(-c2cc(C(=O)NCCCc3csc(N)n3)[nH]n2)s1,Percent Effect,"30.3 µM, […]",19.81%
Cc1ccc(-c2cc(C(=O)NCCCc3csc(N)n3)[nH]n2)o1,Percent Effect,"30.3 µM, […]",-46.01%
Cn1cccc1-c1cc(C(=O)NCCCc2csc(N)n2)[nH]n1,Percent Effect,"30.3 µM, […]",54.27%
Cc1ccc(N2CC[C@@H]3O[C@@H](COCc4cccnc4)CC[C@@H]32)nn1.O=C(O)C(F)(F)F.O=C(O)C(F)(F)F,Percent Effect,"30.3 µM, […]",-9.892%
CCN1CC2(CCNCC2)COc2ccccc2S1(=O)=O.O=C(O)C(F)(F)F,Percent Effect,"30 µM, 30.03 µM",13.53%
O=C(c1ccn(COc2ccc(F)cc2)n1)N1CCCC1,Percent Effect,"30.3 µM, […]",0.02157%
CC(C)c1ccc(OCn2ccc(C(=O)N3CCCC3)n2)cc1,Percent Effect,"30 µM, 30.03 µM",59.3%
O=C(c1ccn(COc2ccc(F)cc2)n1)N1CCCCCC1,Percent Effect,"30.3 µM, […]",-66.53%
Cc1nsc(C(=O)NCCc2ccc(Cl)cc2)n1,Percent Effect,"30.3 µM, […]",25.28%
Cc1ccnc(NCCCN2CCc3ccccc32)n1,Percent Effect,"30.3 µM, […]",20.07%
CN(C)c1nc(NCCCN2CCc3ccccc32)ncc1F,Percent Effect,"30.3 µM, […]",50.82%
Cc1cnc(NCCCN2CCc3ccccc32)nc1,Percent Effect,"30.3 µM, […]",21.16%
CNC(=O)c1cccc(NC(=O)CN2CCN(S(C)(=O)=O)CC2)c1,Percent Effect,"30 µM, 30.03 µM",9.767%
Cc1ccc(OCC(=O)N(C)Cc2cccc(F)c2)cn1,Percent Effect,"30.3 µM, […]",34.51%
CSC(C)(C)CNC(=O)NC1CCN(CC2CC2)C1 (configuration not stated),Percent Effect,"30.3 µM, […]",2.957%
NC(=O)C1CCN(C(=O)NC2CCN(CC3CCCC3)C2)CC1 (configuration not stated),Percent Effect,"30.3 µM, […]",54.02%
O=C(NC1CCN(CC2CC2)C1)N1CCC(OC2CCCCC2)CC1 (configuration not stated),Percent Effect,"30.3 µM, […]",53.02%
O=C(CCN1CCOCC1)NC1CCCN(CC2CCCCC2)C1 (configuration not stated),Percent Effect,"30.3 µM, […]",10.41%
O=C(CCN1CCCCO1)NC1CCCN(CC2CCCCC2)C1 (configuration not stated),Percent Effect,"30.3 µM, […]",-1.788%
O=C(NC1CCN(CC2CCCC2)C1)N1CCC(OCC2CC2)CC1 (configuration not stated),Percent Effect,"30.3 µM, […]",32.77%
COc1ncccc1C(=O)N1CCCC1c1c(C)n[nH]c1C (configuration not stated),Percent Effect,"30.3 µM, […]",18%
Cc1noc(C2CCCN(C(=O)CCCNc3ncccn3)C2)n1 (configuration not stated),Percent Effect,30 µM,-32%
CN(CC(=O)N1CCN(c2ncccn2)CC1)c1ccc(Cl)cn1,Percent Effect,"30 µM, 30.03 µM",26.44%
O=C(O)c1ccccc1C1CCN(Cc2ccc(-c3cc[nH]n3)o2)C1 (configuration not stated),Percent Effect,"30.3 µM, […]",8.649%
O=C(O)c1ccc(C2CCCN(Cc3ccc(-c4cc[nH]n4)o3)C2)cc1 (configuration not stated),Percent Effect,"30.3 µM, […]",54.21%
O=C(O)c1ccc(CC2CCN(Cc3ccc(-c4cc[nH]n4)o3)C2)cc1 (configuration not stated),Percent Effect,"30.3 µM, […]",-33.6%
CNC(=O)CNC(=O)Nc1ccc(Br)c(F)c1,Percent Effect,"30.3 µM, […]",-0.911%
CCOc1ccc2ccccc2c1CNCC1CCNCC1.Cl.Cl,Percent Effect,"30.3 µM, […]",87.01%
COc1ccc2ccccc2c1CNCC1CCS(=O)(=O)C1.Cl (configuration not stated),Percent Effect,"30.3 µM, […]",-2.378%
CCOc1ccc2ccccc2c1CNCC1CCS(=O)(=O)C1.Cl (configuration not stated),Percent Effect,"30.3 µM, […]",-4.478%
CN(C)C(=O)COC1COC2(CCN(S(C)(=O)=O)CC2)C1 (configuration not stated),Percent Effect,"30 µM, 30.03 µM",8.131%
COc1ccc(-c2noc([C@@H](C)NS(=O)(=O)CC(C)C)c2C(=O)O)cc1,Percent Effect,"30.3 µM, […]",14.82%
OCc1ccncc1NCc1cnc(-c2ccccn2)s1,Percent Effect,"30.3 µM, […]",26.01%
Cc1nn(CC(=O)NCCc2ccncc2)c(=O)n1Cc1ccccc1,Percent Effect,"30.3 µM, […]",4.169%
C=C(C)COc1cccc(CNCCc2nc(N)cc(O)n2)c1,Percent Effect,"30.3 µM, […]",10.98%
CCOCc1ccc(NC(=O)N2CCOC3(CCC3)C2)cc1,Percent Effect,"30.3 µM, […]",-4.354%
Cc1ccc(C(=O)O)cc1CNC(=O)CN1CC(C)(C)[C@@](C)(O)C1,Percent Effect,"30.3 µM, […]",14.97%
CC1(C)CN(CC(=O)NCc2ccccc2F)C[C@]1(C)O,Percent Effect,"30.3 µM, […]",15.59%
Cc1ccc(C(=O)O)cc1CNC(=O)CN1CC[C@](C)(O)C(C)(C)C1,Percent Effect,"30.3 µM, […]",62.04%
Cn1ccnc1Sc1ccc(S(N)(=O)=O)cn1,Percent Effect,"30.3 µM, […]",-16.43%
Cl.Cn1ccnc1Sc1ccc(N)cn1,Percent Effect,"30.3 µM, […]",50.34%
CN1CCN(S(=O)(=O)c2ccc(Sc3nccn3C)nc2)CC1,Percent Effect,"30.3 µM, […]",0.3902%
COC(=O)CC1C(=O)NCCN1c1nc2c(s1)c(C)nn2C (configuration not stated),Percent Effect,"30.3 µM, […]",6.396%
COc1ccc2c(O)c(NC(=O)NCC3CC3)cnc2c1,Percent Effect,"30 µM, 30.03 µM",-30.24%
C=Cc1ccc(CN2C(=O)C3(CCNCC3)Nc3ccccc32)cc1,Percent Effect,"30.3 µM, […]",98.05%
C=Cc1ccc(CN2CCCC3(CNC(=O)c4ccccc4O3)C2)cc1 (configuration not stated),Percent Effect,"30.3 µM, […]",-7.721%
CC(C)c1ccc(CN2C(=O)C3(CCNCC3)Nc3ccccc32)cc1,Percent Effect,"30.3 µM, […]",100.4%
NC(=O)c1ccc(CN2C(=O)C3(CCNCC3)Nc3ccccc32)cc1,Percent Effect,"30.3 µM, […]",29.82%
N#Cc1cccc(CN2C(=O)C3(CCNCC3)Nc3ccccc32)c1,Percent Effect,"30.3 µM, […]",37.63%
Cl.O=C1CC2(CCNCC2)C(=O)N1Cc1ccc(F)cc1,Percent Effect,"30.3 µM, […]",26.47%
O=C(O)C(F)(F)F.O=S(=O)(N[C@@H]1CCO[C@]2(CCN(CC3CCOCC3)C2)C1)C1CC1,Percent Effect,"30.3 µM, […]",12.64%
Cn1cc(C(=O)NCc2cn3c(n2)CN(Cc2ccccn2)CC3)cn1.O=C(O)C(F)(F)F.O=C(O)C(F)(F)F,Percent Effect,"30 µM, 30.03 µM",26.85%
Cn1cccc1C(=O)NCc1cn2c(n1)CN(Cc1ccccn1)CC2.O=C(O)C(F)(F)F.O=C(O)C(F)(F)F,Percent Effect,"30.3 µM, […]",52.64%
Cn1cccc1C(=O)NCc1cn2c(n1)CN(Cc1cccnc1)CC2.O=C(O)C(F)(F)F.O=C(O)C(F)(F)F,Percent Effect,"30.3 µM, […]",5.106%
O=C(c1cccc2[nH]ccc12)N1CCC2(CCOC2)C1 (configuration not stated),Percent Effect,"30.3 µM, […]",24.57%
Cc1cnc(N2CCOCC3(CCN(c4ccccn4)C3)C2)nc1.O=C(O)C(F)(F)F.O=C(O)C(F)(F)F (configuration not stated),Percent Effect,"30.3 µM, […]",-8.514%
CCc1c(C)sc2nc3n(CCN(C)C)nc(SC)n3c(=O)c12,Percent Effect,"30.3 µM, […]",24.34%
CCc1c(C)sc2nc3n(CCN4CCOCC4)nc(SC)n3c(=O)c12,Percent Effect,"30.3 µM, […]",9.764%
CCc1c(C)sc2nc3n(CCN4CCCCC4)nc(SC)n3c(=O)c12,Percent Effect,"30.3 µM, […]",50.52%
